Drawing on PubChem BioAssay (NCATS), this text covers Potency and outcome for 16 molecules.

Where “and” joins values, the source holds several entries; their conditions need not be identical. Equal values may be shown once. Results filed as inconclusive are left out. A structure can be active in one record and inactive in another. Calls of active or inactive are those of the source. Calls come from the whole dose curve; as a rule, active = well fitted curve in the direction sought with a large enough effect; inconclusive = small, poorly fitted or top-dose-only effect, or another doubt; inactive = no such curve, though single readings can be large; an effect the other way counts as inactive or inconclusive.

For one test, the system named is MCC-13. Description: qHTS assay to identify novel small-molecules to repurpose for Merkel cell carcinoma treatment (AID 1296009). Note: nearly all actives have a fitted effect of over 60% in size. Particulars: MCC and control cell lines, CellTiter-Glo viability, 72 h; series mostly up to 46 µM. The method, boiled down: (§1)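 After compound transfer in DMSO, plates were kept 72 hr at 37 degree celsius. Luminescent ATP signal from CellTiter-Glo served as viability measure, normalized against DMSO and no-cell controls.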

The next test relates to MCC-26. Described as above. Particulars: MCC and control cell lines, CellTiter-Glo viability, 72 h; series mostly up to 46 µM. The method, boiled down: as §1
A general note: Cellular ATP, detected with luciferase, serves as a proxy for viable cell number.

A further test relates to MKL-2. The description is as above. Particulars: MCC and control cell lines, CellTiter-Glo viability, 72 h; series mostly up to 46 µM. The method, boiled down:
as §1

A further test relates to UISO. The test is described as above. Particulars: MCC and control cell lines, CellTiter-Glo viability, 72 h; series mostly up to 46 µM. The method, boiled down: as §1
Another test has as its system CASKI. Description: Primary qHTS to identify gynecologic anti-cancer compounds using libraries of approved drugs and bioactive compounds (AID 1345084). Note: nearly all actives have a fitted effect of over 55% in size. Particulars: Gynecologic cancer cell panel viability, ATPlite luminescence, 48 h; series mostly up to 57.5 µM. The method, boiled down: (§2)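 Cells, 1,000 per well, were allowed to settle for 16 h at 37 C before compound addition. Five concentrations were tested for 48 h, and viability was read by ATPlite luminescence after 15 min at room temperature.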
For orientation: qHTS replaces the single test concentration by a dilution series.

For another test, the system named is Es-2. The description is as above. To be noted: Gynecologic cancer cell panel viability, ATPlite luminescence, 48 h; series mostly up to 57.5 µM. The method, boiled down: as §2
A further test relates to HeLa. The test is described as above. To be noted: Gynecologic cancer cell panel viability, ATPlite luminescence, 48 h; series mostly up to 57.5 µM. The method in brief:
as §2

The test system of a further test is Tov-21-G. The description is as above. To be noted: Gynecologic cancer cell panel viability, ATPlite luminescence, 48 h; series mostly up to 57.5 µM. The method in brief: as §2
In another test the test system is Tov112D. The description is as above. To be noted: Gynecologic cancer cell panel viability, ATPlite luminescence, 48 h; series mostly up to 57.5 µM. The method in brief: as §2
Another test deals with PA-1. Described as above. To be noted: Gynecologic cancer cell panel viability, ATPlite luminescence, 48 h; series mostly up to 57.5 µM. The method in brief:
as §2

The subject of a further test is SKOV3. The description is as above. Particulars: Gynecologic cancer cell panel viability, ATPlite luminescence, 48 h; series mostly up to 57.5 µM. The method in brief:
as §2

The next test deals with C33A. Described as above. To be noted: Gynecologic cancer cell panel viability, ATPlite luminescence, 48 h; series mostly up to 57.5 µM. The method in brief: as §2
For the next test, the system named is CAOV3. Described as above. Particulars: Gynecologic cancer cell panel viability, ATPlite luminescence, 48 h; series mostly up to 57.5 µM. The method, boiled down:
as §2

The subject of the next test is Hek293T. The description is as above. To be noted: Gynecologic cancer cell panel viability, ATPlite luminescence, 48 h, control line for the selectivity index; series mostly up to 57.5 µM. The method, boiled down: as §2
The next test deals with JEG-3. The description is as above. Particulars: Gynecologic cancer cell panel viability, ATPlite luminescence, 48 h; series mostly up to 57.5 µM. The method, boiled down:
as §2

The next test concerns OV90. The description is as above. To be noted: Gynecologic cancer cell panel viability, ATPlite luminescence, 48 h; series mostly up to 57.5 µM. The method in brief: as §2
The next test has as its system MKL-1. The test can be described thus: qHTS assay to identify novel small-molecules to repurpose for Merkel cell carcinoma treatment (AID 1296009). Note: nearly all actives have a fitted effect of over 60% in size. Particulars: MCC and control cell lines, CellTiter-Glo viability, 72 h; series mostly up to 46 µM. The method in brief:
as §1

The test system of a further test is WaGa. The description is as above. To be noted: MCC and control cell lines, CellTiter-Glo viability, 72 h; series mostly up to 46 µM. The method, boiled down: as §1
The subject of a further test is NIH3T3. The description is as above. To be noted: MCC and control cell lines, CellTiter-Glo viability, 72 h; at 44.8 µM (top of the series) unless noted. The method, boiled down:
as §1
Potency is the fitted concentration of half-maximal effect.

With `CN1CCC(Nc2ncc3ncnc(Nc4ccc(F)c(Cl)c4)c3n2)CC1`, the Potency result with MCC-13, in the test on MCC-26, with UISO, in the test on CASKI, with Es-2 and in the test on HeLa was “inactive” throughout. Besides, the Potency entry with Tov-21-G and in the test with Tov112D was “inactive” throughout. Besides, the Potency with MKL-2 is 15 µM (active).
With `CC(C(O)c1ccccc1)N(C)CCOC(c1ccccc1)c1ccccc1` (centres undefined), the Potency result in the test with MCC-13, in the test with MCC-26, in the test with Es-2, with HeLa, with PA-1 and with Tov-21-G was “inactive” each time. The Potency result in the test on Tov112D was “inactive”. Also, the Potency in the test on SKOV3 is 20 µM (active).
Take `CC1CCCCN1CCCOC(=O)c1ccc(OC2CCCCC2)cc1` (centres undefined): the Potency entry in the test with MCC-13, in the test with MCC-26, with UISO, in the test on C33A, with CAOV3 and in the test on CASKI was “inactive” each time. In addition, the Potency result in the test with Es-2, with HeLa, in the test on Hek293T, in the test with JEG-3, with OV90 and with PA-1 was “inactive” in each case. Besides, the Potency entry in the test with Tov-21-G and with Tov112D was “inactive” in each case.
As for `CCCCCCCCCCCC[N+](C)(C)Cc1ccccc1`, the Potency in the test on MCC-26 is 23.7 µM (active); in the test with MKL-1 it was 1.06 µM (active); in the test on MKL-2 it was 0.0944 µM (active); in the test with UISO it was 1.19 µM (active); in the test with WaGa it was 1.88 µM (active); in the test on C33A it was 2.51 µM (active). The Potency was 5.62 µM (active) with CAOV3; 2.24 µM (active) in the test with CASKI; 7.94 µM (active) with Es-2; 10 µM (active) in the test on HeLa; 15.8 µM (active) in the test on Hek293T; 14.1 µM (active) in the test on OV90. For the same molecule, the Potency in the test on PA-1 is 8.91 µM (active); in the test on SKOV3, 3.16 µM (active); in the test with Tov-21-G, 7.94 µM (active); in the test with Tov112D, 25.1 µM (active).
In the case of `COc1c(C)c2c(c(O)c1C/C=C(\C)CCC(=O)OCCN1CCOCC1)C(=O)OC2`, the Potency in the test on MCC-13 was 0.944 µM (active); in the test with Tov-21-G, 2 µM (active). In addition, the Potency result in the test on MKL-1, with MKL-2, with WaGa, with CAOV3 and in the test on JEG-3 was “inactive” in each case.
Consider `CCCCCCCCCCCCCC[N+](C)(C)C`, for which the Potency with MCC-26 was 16.8 µM (active); in the test on MKL-1 it was 1.19 µM (active); with MKL-2, 1.19 µM (active); in the test on UISO, 2.37 µM (active); in the test on WaGa, 1.33 µM (active); in the test with CASKI it was 3.16 µM (active). Besides, the Potency with Es-2 is 14.1 µM (active); with PA-1, 11.2 µM (active); with Tov-21-G, 5.62 µM (active); with Tov112D, 14.1 µM (active).
As to `OC1(c2ccccc2)CCNCC1`, the Potency entry in the test with MCC-13, in the test on MKL-1, in the test on MKL-2, in the test on UISO, with WaGa and with C33A was “inactive” throughout. Further, the Potency entry in the test with CAOV3, with CASKI, in the test with Es-2, in the test with HeLa, with Hek293T and in the test on JEG-3 was “inactive” in each case. The Potency result in the test with OV90, in the test with PA-1, with SKOV3, in the test with Tov-21-G and in the test with Tov112D was “inactive” throughout. For the same molecule, the molecule was called inactive in the test on NIH3T3.
`Nc1ccc2cc3ccc(N)cc3nc2c1`: the Potency was 13.3 µM (active) in the test with MCC-13; 4.22 µM (active) in the test with MKL-1; 8.41 µM (active) with UISO; 2.66 µM (active) in the test with WaGa; 28.2 µM (active) with C33A; 8.91 µM (active) with CAOV3. The Potency was 11.2 µM (active) with CASKI; 8.91 µM (active) in the test with Es-2; 17.8 µM (active) in the test with HeLa; 6.31 µM (active) with Hek293T; 28.2 µM (active) in the test on OV90; 7.94 µM (active) in the test on PA-1. The Potency in the test on Tov112D is 28.2 µM (active).
For the molecule `CC[C@@]1(O)C(=O)OCc2c1cc1n(c2=O)Cc2c-1nc1ccccc1c2/C=N/OC(C)(C)C`, the Potency in the test with MCC-13 is 0.0841 µM (active); in the test with MCC-26 it was 0.0944 µM (active); with MKL-2 it was 0.0376 µM (active); with UISO, 0.168 µM (active); with WaGa, 0.0266 µM (active); in the test on Hek293T, 0.355 µM (active). The Potency with OV90 is 8.91 µM (active); in the test with Tov-21-G, 1.41 µM (active). In addition, the Potency entry in the test on HeLa and with JEG-3 was “inactive” each time.
On to `OC1(c2ccc(Cl)c(C(F)(F)F)c2)CCN(CCCC(c2ccc(F)cc2)c2ccc(F)cc2)CC1`, for which the Potency in the test on MCC-13 is 18.8 µM (active); with MKL-1, 7.5 µM (active); in the test with MKL-2 it was 5.31 µM (active); with UISO, 10.6 µM (active); with WaGa it was 15 µM (active); in the test on Es-2, 25.1 µM (active) and inactive. The Potency with HeLa is 25.1 µM (active) and inactive; with OV90, 25.1 µM (active) and 31.6 µM (active); in the test on SKOV3 it was 25.1 µM (active); in the test with Tov112D it was 31.6 µM (active) and inactive. For the same molecule, the Potency result in the test on PA-1 and in the test on Tov-21-G was “inactive” throughout.
With `CC(C)=CCNc1ncnc2c1ncn2[C@@H]1O[C@H](CO)[C@@H](O)[C@H]1O`, the Potency is 8.41 µM (active) in the test with MCC-13; 1.68 µM (active) in the test on MKL-1; 0.944 µM (active) in the test on MKL-2; 1.88 µM (active) with UISO; 2.99 µM (active) with WaGa; 12.6 µM (active) with C33A. Further, the Potency with CAOV3 is 7.94 µM (active); with CASKI, 12.6 µM (active); in the test on Es-2, 25.1 µM (active); in the test on HeLa, 14.1 µM (active); with OV90, 17.8 µM (active); in the test with PA-1 it was 7.94 µM (active). Also, the Potency in the test with SKOV3 was 11.2 µM (active); in the test on Tov-21-G it was 10 µM (active); in the test on Tov112D, 7.08 µM (active).
As to `C=CCNc1nc(NCC=C)nc(N2CCN(C(c3ccc(F)cc3)c3ccc(F)cc3)CC2)n1`, the Potency result with MCC-13, in the test with MCC-26, in the test with MKL-1, with C33A, in the test with CASKI and with Es-2 was “inactive” throughout. For the same molecule, the Potency result in the test on HeLa, in the test with JEG-3, with PA-1, in the test on Tov-21-G and in the test with Tov112D was “inactive” in each case.
Turning to `O=C1NCCN1CCN1CCC(c2cn(-c3ccc(F)cc3)c3ccc(Cl)cc23)CC1`, the Potency in the test on MCC-26 is 21.1 µM (active); with MKL-1 it was 8.41 µM (active); in the test on MKL-2, 2.99 µM (active); in the test on WaGa it was 10.6 µM (active); in the test with C33A, 20 µM (active); in the test on CASKI it was 35.5 µM (active). The figures for the Potency with Hek293T and with SKOV3 were 31.6 µM (active) and 28.2 µM (active), respectively.
For the molecule `Nc1ccc2c(c1)CN1C(=O)c3ccccc3C1=N2`, the Potency entry with MCC-26, in the test on MKL-2 and with UISO was “inactive” each time. Further, the Potency is 6.31 µM (active) in the test on CASKI; 10 µM (active) with Es-2; 11.2 µM (active) in the test on JEG-3; 7.94 µM (active) in the test with SKOV3; 10 µM (active) with Tov-21-G.
In the case of `O=c1[nH]sc2cc(Cl)ccc12`, the Potency with MCC-13 is 6.68 µM (active). Also, the Potency result with MKL-1, in the test on MKL-2, in the test on WaGa, in the test with CASKI, with HeLa and in the test with JEG-3 was “inactive” throughout. In addition, the Potency entry in the test with OV90 and with Tov112D was “inactive” throughout.
In the case of `CCOC(=O)N1CCC(n2c(=O)[nH]c3cc(Cl)ccc32)CC1`, the Potency result in the test with MCC-13, in the test on MCC-26, with MKL-1, in the test on C33A, with CAOV3 and with CASKI was “inactive” throughout. For the same molecule, the Potency entry in the test on Es-2, with HeLa, in the test on PA-1, in the test on Tov-21-G and in the test on Tov112D was “inactive” each time.
